This is an account of results in PubChem BioAssay (NCATS).

Assay [1] concerns the target Lysosomal acid glucosylceramidase (Homo sapiens) (UniProt P04062). As to the kind of experiment: Glucocerebrosidase-p2 (AID 348; in the data active means potency below about 10 µM; further: potency means the concentration at half of the fitted maximal effect). Particulars: purified GBA, blue fluorogenic substrate, 40 min. In a few lines: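 Compounds titrated from 0.6 nM upwards against 0.2 nM enzyme in pH 5.9 citric acid/KH2PO4, taurocholate, tween-20; blue fluorogenic substrate 80 uM, 40 min room temperature, stopped and read Ex 365/Em 440 for AC50.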

Assay [2] is described as follows: AP1 Signaling Pathway (AID 357).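 Further: ME-180 reporter cells stimulated with EGF at its EC50 level; on the % scale 0 is the no-effect control and ±100 the full control effect.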 Particulars: ME-180 AP-1-bla reporter, EGF-induced, beta-lactamase ratio, 5 h; at 7.69 µM (top of the series) unless noted. In short, it runs like this:
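In this screen, ME-180 cells in Opti-MEM with 0.5% dialyzed FBS received EC50 EGF and compound titrations for 5 h. AP-1 reporter beta-lactamase was detected via CCF4 ratio, giving AC50 for positive and negative modulators.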

The target in assay [3] is Cytochrome P450 1A2 (Homo sapiens) (UniProt P05177). Briefly: p450-cyp1a2 (AID 410; calls by dose curve; further: potency means the concentration at half of the fitted maximal effect). Particulars: recombinant CYP1A2, luciferin-ME demethylation, luminescence; series mostly up to 57 µM. In a few lines: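 Human CYP1A2 (20nM) demethylated Luciferin-ME at its Km (100uM) in 100mM KPO4. After 10 min compound preincubation, NADPH regeneration ran the reaction 60 min at room temperature. Luciferin was read by luminescence, normalized to 57 uM furafylline.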

Assay [4] is described as follows: NFAT Signaling Pathway (AID 444).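 Further: carbachol stimulus at about its EC50 of 1 µM final; on the % scale 0 is the no-effect control and ±100 the full control effect.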 Particulars: Jurkat NFAT-bla M1, carbachol, beta-lactamase ratio, 5 h; at 7.69 µM (top of the series) unless noted. In short, it runs like this:
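Read-out: CCF4 FRET ratio (460 nm/530 nm) after 1 h RT dye loading, used for %activity and AC50 from titration series. Cells: Jurkat NFAT-β-lactamase/M1 line, treated with compound plus 1 uM carbachol for 5 h, 37 °C.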

A short description of assay [5]: Stat Signaling Pathway (AID 446).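 Further: ME-180 cervical cancer cells given 40 pM IL-6 alongside compound; SIE-controlled beta-lactamase reporter measured as 460/530 nm FRET emission ratio; on the % scale 0 is the no-effect control and ±100 the full control effect.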 To be noted: ME-180 SIE beta-lactamase reporter, IL-6 stimulated, 5 h; at 7.69 µM (top of the series) unless noted. In short, it runs like this: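 ME-180 cells carrying a SIE-driven beta-lactamase reporter are stimulated with 40 pM IL-6 for 5 h at 37C in the presence of compound. The 460/530 nm FRET substrate ratio is read after 2.5 h at RT. Data are normalised to 300 pM IL-6 and to 125 nM JAK inhibitor controls.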

For assay [6], the target named is Glucocorticoid receptor (Homo sapiens) (UniProt P04150). Briefly: GR-EFC Redistribution (AID 451; calls by dose curve; further: potency means the concentration at half of the fitted maximal effect). To be noted: CHO-K1 GR-EFC translocation, beta-gal luminescence, 2 h. In short, it runs like this: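 Translocation of GR-ED fusion to nuclear EA restores b-gal, read by luminescence after 1 h room-temperature detection. Engineered CHO-K1 biosensor cells, 1,000/well, exposed 2 h at 37 C to titrations up to 46 uM final.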

For assay [7], the target named is Mitogen-activated protein kinase 10 (Mus musculus) (UniProt Q61831). Briefly: JNK3 AlphaScreen Assay (AID 530).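 Further: kinase came from lysate of stimulated human HepG2 cells; signal reports phosphorylation of biotinylated GST-cJun 1-79 at Ser73 with 10 µM ATP; on the % scale 0 is the no-effect control and ±100 the full control effect.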 To be noted: JNK3 lysate, c-Jun phosphorylation; series mostly up to 57.1 µM. In a few lines: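 Room-temperature AlphaScreen kinase assay; pre-activated HepG2 lysate as JNK3 source, biotin-GST-cJun(1-79) substrate, 10 uM ATP, compound 15 min preincubation.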
For orientation: Alpha assays give light when donor and acceptor beads are brought close together.

Assay [8] concerns the target 3',5'-cyclic-AMP phosphodiesterase 4B (Homo sapiens) (UniProt Q07343). As to the kind of experiment: qHTS Assay for Inhibitors of PDE-IV (AID 607; active means well fitted activation curve with a large enough effect in the main read-out, with a control signal flat, not every such curve was filed as active; further: % of control where 0% means no effect). To be noted: HEK293 ACTOne CNG channel cells, membrane potential fluorescence; series mostly up to 22.9 µM. In short, it runs like this: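 HEK293 ACTOne cells with CNG channel (1000/well), endogenous PDE4; membrane potential dye, compounds up to 22.9 uM final. Fluorescence Ex 535/Em 590; RO 20-1724 (100 uM final) as reference.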
For orientation: Quantitative high-throughput screening tests each substance at several concentrations.

In assay [9] the target is Cytochrome P450 3A4 (Homo sapiens) (UniProt P08684). As to the kind of experiment: qHTS Assay for Activators of Cytochrome P450 3A4 (AID 885; active means well fitted curve in the direction sought with a large enough effect; an effect the other way counts as inactive or inconclusive; further: nearly all actives have a fitted effect of over 65% in size). To be noted: recombinant CYP3A4, Luciferin-PPXE luminescence, 60 min; series mostly up to 57.1 µM. In a few lines: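 Human CYP3A4 (20 nM) with Luciferin-PPXE at 25 uM (its KM) in 200 mM KPO4; 10 min compound preincubation, then NADPH regeneration and 60 min reaction at RT. Luciferin read by luminescence; normalized to 57 uM ketoconazole full inhibition.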

A short description of assay [10]: qHTS Assay for Lipid Storage Modulators (AID 1519; calls by dose curve). Particulars: Drosophila S3 cells, BODIPY lipid droplet/cell ratio, laser cytometry, cells loaded with oleic acid; for activity change, negative = inhibition: at 57.5 µM (top of the series). In short, it runs like this: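 Cells seeded at 5,000 per well were treated with compounds over a concentration series and loaded with oleic acid (400 uM, as added). Lipid droplet fluorescence (488 nm excitation, 500-530 nm channel) was read by laser-scanning cytometry and normalized to 20 uM Triacsin C.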

Assay [11] concerns the target Cytochrome P450 3A4 (Homo sapiens) (UniProt P08684). As to the kind of experiment: qHTS Assay for Inhibitors and Substrates of Cytochrome P450 3A4 (AID 884; active means well fitted curve in the direction sought with a large enough effect; an effect the other way counts as inactive or inconclusive; further: nearly all actives have a fitted effect of over 50% in size; further: potency means the concentration at half of the fitted maximal effect). To be noted: recombinant CYP3A4, Luciferin-PPXE luminescence; series mostly up to 57.1 µM. In a few lines: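 20 nM human CYP3A4 with 25 uM Luciferin-PPXE (at KM) in 200 mM KPO4, preincubated 10 min with compound; NADPH regeneration started a 60 min RT reaction. Luciferin detected by luminescence, normalized to 57 uM ketoconazole as full inhibition.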

The target of assay [12] is Cytochrome P450 2D6 (Homo sapiens) (UniProt P10635). As to the kind of experiment: qHTS Assay for Inhibitors and Substrates of Cytochrome P450 2D6 (AID 891; active means well fitted curve in the direction sought with a large enough effect; an effect the other way counts as inactive or inconclusive; further: nearly all actives have a fitted effect of over 60% in size; further: potency means the concentration at half of the fitted maximal effect). Particulars: recombinant CYP2D6, luciferin-ME EGE luminescence; series mostly up to 57.1 µM. In a few lines: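 Human CYP2D6 (5 nM) with 30 uM Luciferin-ME EGE (at Km) in 100 mM KPO4, compound preincubated 10 min, then NADPH regeneration system for 60 min at room temperature. Luciferin read by luminescence; normalized to 1.43 uM quinidine.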

Assay [13] addresses Cytochrome P450 2C19 (Homo sapiens) (UniProt P33261). Briefly: qHTS Assay for Inhibitors and Substrates of Cytochrome P450 2C19 (AID 899; active means well fitted curve in the direction sought with a large enough effect; an effect the other way counts as inactive or inconclusive; further: on the % scale 0 is the no-effect control and ±100 the full control effect; nearly all actives have a fitted effect of over 60% in size). Particulars: recombinant CYP2C19, luciferin-H EGE luminescence; series mostly up to 57.1 µM. In a few lines:
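Reactions contain 5nM enzyme, 10uM Luciferin-H EGE (KM) and 50mM KPO4; compound preincubates 10 min at 37C, NADPH regeneration starts turnover for 60 min. Luminescence after detection reagent gives activity.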

Where [14] appears, read: measured here: cell count channel max response.
The mark [15] stands for this setting: measured here: lipid channel max response.

Inconclusive results are not listed. Active and inactive are the calls of the source. Unless noted, the call rests on the fitted dose curve; in most records, active means well fitted curve in either direction with a large enough effect (not every such curve was filed as active); inconclusive means small, poorly fitted or top-dose-only effect, or another doubt; inactive means flat fitted curve, though single readings scatter. A value given as a limit tells only on which side of the number the result lay.

Sequence of 3',5'-cyclic-AMP phosphodiesterase 4B (Homo sapiens) (Q07343 whole entry, looked up): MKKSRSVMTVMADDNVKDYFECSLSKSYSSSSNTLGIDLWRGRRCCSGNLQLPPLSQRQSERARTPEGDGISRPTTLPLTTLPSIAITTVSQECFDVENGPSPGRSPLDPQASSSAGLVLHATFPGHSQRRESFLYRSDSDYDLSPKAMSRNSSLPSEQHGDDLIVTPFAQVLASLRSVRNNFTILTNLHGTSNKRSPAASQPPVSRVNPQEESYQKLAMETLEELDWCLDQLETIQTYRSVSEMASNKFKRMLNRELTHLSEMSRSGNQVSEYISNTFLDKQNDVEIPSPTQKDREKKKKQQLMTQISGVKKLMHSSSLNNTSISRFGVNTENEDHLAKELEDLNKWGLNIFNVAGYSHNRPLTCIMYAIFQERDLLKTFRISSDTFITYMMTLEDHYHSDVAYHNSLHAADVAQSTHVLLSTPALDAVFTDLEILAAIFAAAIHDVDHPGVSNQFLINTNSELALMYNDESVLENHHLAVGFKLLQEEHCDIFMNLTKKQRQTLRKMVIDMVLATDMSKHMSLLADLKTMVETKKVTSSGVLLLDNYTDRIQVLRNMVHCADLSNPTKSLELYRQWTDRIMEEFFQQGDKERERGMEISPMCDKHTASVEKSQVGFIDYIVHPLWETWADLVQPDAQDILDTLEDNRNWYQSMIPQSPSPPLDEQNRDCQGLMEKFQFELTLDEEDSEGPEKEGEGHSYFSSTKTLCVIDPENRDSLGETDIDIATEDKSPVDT
Sequence of Glucocorticoid receptor (Homo sapiens) (P04150 whole entry, looked up, the tested form may be a part): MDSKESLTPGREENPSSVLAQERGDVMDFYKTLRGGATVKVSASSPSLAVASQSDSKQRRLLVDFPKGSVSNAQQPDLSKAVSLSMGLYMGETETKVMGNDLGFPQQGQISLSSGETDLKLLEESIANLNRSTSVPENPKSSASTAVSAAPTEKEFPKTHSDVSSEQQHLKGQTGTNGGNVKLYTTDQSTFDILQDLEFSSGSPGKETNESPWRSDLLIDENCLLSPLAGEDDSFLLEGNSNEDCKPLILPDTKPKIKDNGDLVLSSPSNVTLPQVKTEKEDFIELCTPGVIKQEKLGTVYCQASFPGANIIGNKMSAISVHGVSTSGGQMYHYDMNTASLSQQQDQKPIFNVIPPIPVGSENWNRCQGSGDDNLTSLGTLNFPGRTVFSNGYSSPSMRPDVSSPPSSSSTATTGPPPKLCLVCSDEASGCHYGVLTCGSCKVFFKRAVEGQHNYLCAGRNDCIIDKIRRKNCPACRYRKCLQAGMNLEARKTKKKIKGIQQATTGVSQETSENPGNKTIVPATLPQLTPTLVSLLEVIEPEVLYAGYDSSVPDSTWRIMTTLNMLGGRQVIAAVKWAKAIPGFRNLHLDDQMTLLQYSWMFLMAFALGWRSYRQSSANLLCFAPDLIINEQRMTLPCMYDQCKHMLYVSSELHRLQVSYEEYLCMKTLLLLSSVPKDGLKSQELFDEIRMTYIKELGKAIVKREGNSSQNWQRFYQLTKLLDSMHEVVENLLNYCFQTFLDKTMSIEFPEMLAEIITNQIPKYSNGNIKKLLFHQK
Sequence of Lysosomal acid glucosylceramidase (Homo sapiens) (P04062 whole entry, looked up): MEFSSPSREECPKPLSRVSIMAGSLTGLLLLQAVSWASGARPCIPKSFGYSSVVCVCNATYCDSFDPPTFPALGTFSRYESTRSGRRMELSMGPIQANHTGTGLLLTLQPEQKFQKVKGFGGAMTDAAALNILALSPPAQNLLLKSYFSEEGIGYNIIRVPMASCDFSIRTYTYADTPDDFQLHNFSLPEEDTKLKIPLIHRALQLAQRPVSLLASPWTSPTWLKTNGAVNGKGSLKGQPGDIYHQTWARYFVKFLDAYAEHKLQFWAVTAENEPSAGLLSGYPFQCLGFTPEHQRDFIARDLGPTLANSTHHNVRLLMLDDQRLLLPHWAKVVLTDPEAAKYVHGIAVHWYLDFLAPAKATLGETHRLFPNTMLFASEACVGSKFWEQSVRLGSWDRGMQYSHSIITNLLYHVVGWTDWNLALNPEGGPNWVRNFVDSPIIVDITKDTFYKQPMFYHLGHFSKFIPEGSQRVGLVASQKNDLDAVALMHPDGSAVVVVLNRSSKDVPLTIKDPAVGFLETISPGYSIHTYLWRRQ
Sequence of Cytochrome P450 1A2 (Homo sapiens) (P05177 whole entry, looked up): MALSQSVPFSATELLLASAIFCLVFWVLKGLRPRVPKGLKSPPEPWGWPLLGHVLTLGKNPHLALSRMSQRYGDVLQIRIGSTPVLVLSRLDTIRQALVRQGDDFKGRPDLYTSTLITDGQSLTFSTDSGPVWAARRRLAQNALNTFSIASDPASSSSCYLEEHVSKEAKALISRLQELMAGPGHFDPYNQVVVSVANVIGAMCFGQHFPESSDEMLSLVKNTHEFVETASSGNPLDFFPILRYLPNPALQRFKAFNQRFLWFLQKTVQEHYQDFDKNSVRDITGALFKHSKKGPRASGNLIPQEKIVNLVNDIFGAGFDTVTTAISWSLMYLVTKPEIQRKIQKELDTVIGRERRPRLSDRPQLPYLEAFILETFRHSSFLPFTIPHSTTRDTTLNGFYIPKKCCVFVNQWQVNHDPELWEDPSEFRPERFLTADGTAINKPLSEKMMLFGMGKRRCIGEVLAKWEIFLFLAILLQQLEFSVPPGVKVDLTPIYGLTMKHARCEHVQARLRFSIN
Sequence of Cytochrome P450 3A4 (Homo sapiens) (P08684 whole entry, looked up): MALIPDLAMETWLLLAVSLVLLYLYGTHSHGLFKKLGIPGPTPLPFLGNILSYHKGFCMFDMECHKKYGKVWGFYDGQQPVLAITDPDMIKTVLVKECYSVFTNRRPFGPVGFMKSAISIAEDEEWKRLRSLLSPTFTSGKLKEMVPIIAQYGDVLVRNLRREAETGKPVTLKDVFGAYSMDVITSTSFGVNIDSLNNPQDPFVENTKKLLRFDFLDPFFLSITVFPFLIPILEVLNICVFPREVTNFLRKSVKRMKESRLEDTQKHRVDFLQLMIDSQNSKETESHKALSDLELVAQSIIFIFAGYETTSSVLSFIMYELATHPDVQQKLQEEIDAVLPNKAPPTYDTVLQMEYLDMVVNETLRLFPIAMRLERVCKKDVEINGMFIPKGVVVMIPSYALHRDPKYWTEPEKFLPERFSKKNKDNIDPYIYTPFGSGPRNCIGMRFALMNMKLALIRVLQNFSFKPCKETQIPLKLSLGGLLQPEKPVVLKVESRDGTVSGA
Sequence of Cytochrome P450 2D6 (Homo sapiens) (P10635 whole entry, looked up): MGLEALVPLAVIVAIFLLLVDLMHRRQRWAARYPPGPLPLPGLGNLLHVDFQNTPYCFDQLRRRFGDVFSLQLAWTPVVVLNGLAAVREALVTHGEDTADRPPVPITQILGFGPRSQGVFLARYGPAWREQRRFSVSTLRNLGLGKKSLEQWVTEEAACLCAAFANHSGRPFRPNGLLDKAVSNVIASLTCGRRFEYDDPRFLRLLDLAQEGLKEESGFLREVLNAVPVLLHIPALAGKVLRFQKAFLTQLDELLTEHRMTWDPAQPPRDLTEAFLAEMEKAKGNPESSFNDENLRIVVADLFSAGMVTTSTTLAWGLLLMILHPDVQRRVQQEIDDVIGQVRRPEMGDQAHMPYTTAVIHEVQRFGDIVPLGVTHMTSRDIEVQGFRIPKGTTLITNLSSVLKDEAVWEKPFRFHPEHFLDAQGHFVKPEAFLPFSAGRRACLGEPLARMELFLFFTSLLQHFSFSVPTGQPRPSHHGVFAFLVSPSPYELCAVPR
Sequence of Cytochrome P450 2C19 (Homo sapiens) (P33261 whole entry, looked up): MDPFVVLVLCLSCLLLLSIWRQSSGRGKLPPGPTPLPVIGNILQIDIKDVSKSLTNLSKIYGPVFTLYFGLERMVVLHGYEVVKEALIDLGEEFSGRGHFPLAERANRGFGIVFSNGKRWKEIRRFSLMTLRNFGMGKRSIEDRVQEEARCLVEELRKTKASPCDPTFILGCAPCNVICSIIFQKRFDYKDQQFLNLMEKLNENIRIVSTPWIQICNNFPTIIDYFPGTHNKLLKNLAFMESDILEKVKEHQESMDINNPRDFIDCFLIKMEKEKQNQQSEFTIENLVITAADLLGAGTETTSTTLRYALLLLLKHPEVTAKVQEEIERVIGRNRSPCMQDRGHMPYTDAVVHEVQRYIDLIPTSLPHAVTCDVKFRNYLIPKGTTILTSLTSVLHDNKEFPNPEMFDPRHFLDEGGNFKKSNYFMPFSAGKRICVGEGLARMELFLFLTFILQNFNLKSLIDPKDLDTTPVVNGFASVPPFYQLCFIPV

Regarding `CN1CC[C@@]2(CCCN(C(=O)c3cccn3C)C2)C1`, the values for the Potency in assay [1] and in [6] were > 11.4 µM (inactive) and > 46 µM (inactive), respectively. Further, the activity change, negative = inhibition in assay [2] is 0.737% (inactive); in assay [4], 9.28% (inactive); in assay [10] it was 2.7% (inactive). Further, the Potency entry in assay [3], in assay [7], in assay [8] and in assay [9] was “inactive” each time. The activity, negative = inhibition in [5] was -1.28% (inactive). The values for the max response in assay [10] (setting [14]) and in [10] (setting [15]) were -0.284% and 4.15%, respectively.

Regarding `c1ccc(C(c2ccccc2)N2CC3(CCNCC3)C2)cc1`, the Potency in assay [1] was > 11.4 µM (inactive); in [3], 15.8 µM (active); in assay [6], > 46 µM (inactive); in [12], 2.51 µM (active). For the same molecule, the values for the activity change, negative = inhibition in [2] and in assay [10] were 14% (inactive) and 0.527% (inactive), respectively. Further, the Potency entry in [7], in [8] and in assay [11] was “inactive” in each case. Also, the figures for the max response in assay [10] (setting [14]) and in assay [10] (setting [15]) were -0.423% and 0.5%, respectively.

For the molecule `CC(C)CN1CC[C@@]2(CCCN(C(=O)c3cc(C(F)(F)F)cc(C(F)(F)F)c3)C2)C1`, the Potency is > 11.4 µM (inactive) in assay [1], 25.1 µM (active) in [3] and > 46 µM (inactive) in assay [6]. The results for the activity change, negative = inhibition in assay [2] and in assay [10] were -5.91% (inactive) and 1.55% (inactive), respectively. Besides, the activity, negative = inhibition in assay [5] was 11.2% (inactive). Also, the Potency result in [7], in assay [8] and in assay [9] was “inactive” in each case. Moreover, the max response in assay [10] (setting [14]) was determined as 13.4%; in assay [10] (setting [15]), 17.5%.

As to `O=C(c1cnccn1)N1CCC2(CCCN(c3cccc(-c4ccccc4)c3)C2)CC1`, the Potency in assay [1] is > 11.4 µM (inactive); in assay [3] it was 20 µM (active); in assay [6] it was > 46 µM (inactive); in [11], 2 µM (active). Further, the activity change, negative = inhibition is -16.1% (inactive) in assay [2], 5.03% (inactive) in assay [4] and -1.76% (inactive) in assay [10]. In addition, the activity, negative = inhibition in assay [5] is -8.34% (inactive). Further, the Potency entry in [7] and in assay [9] was “inactive” throughout. Besides, the max response in assay [10] (setting [14]) is 20.5%; in assay [10] (setting [15]) it was 18.4%.

On to `COCC(=O)N1CCC2(CC1)CN(Cc1nccs1)C2`, for which the Potency in assay [1] is > 11.4 µM (inactive); in assay [6] it was > 46 µM (inactive). The activity change, negative = inhibition is -21.4% (inactive) in assay [2] and 3.6% (inactive) in [10]. Moreover, the Potency result in assay [3], in assay [7], in [8], in assay [11], in assay [12] and in assay [13] was “inactive” in each case. In addition, the max response in assay [10] (setting [14]) was determined as 4.27%; in assay [10] (setting [15]), 13.5%.
